Read-out in experiment [1]: Human Leukocyte Antigen - DR isotype (HLADR), HLA-DRA (gene 3122)
The experiment in a line: BSK_BE3C_HLADR: BioMAP Diversity Plus: BE3C Assay for Human Leukocyte Antigen - DR isotype (HLADR) Biomarker Activity (AID 2283032). The following applies: primary human bronchial epithelial cells; actives raise or lower the signal. In a few lines:
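Cell-surface HLA-DR ELISA readout at 24 h after dosing in the BE3C primary human lung bronchial epithelial system; gain or loss of signal against DMSO, with parallel sulforhodamine B staining of total protein for overt cytotoxicity.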

Read-out in experiment [2]: Vascular cell adhesion molecule 1 (VCAM1), VCAM1 (gene 7412)
The experiment in a line: BSK_4H_VCAM1: BioMAP Diversity Plus: 4H Assay for Vascular cell adhesion molecule 1 (VCAM1) Biomarker Activity (AID 2283033).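 Further: cell-surface VCAM-1 protein measured by ELISA.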 Particulars: primary human endothelial cells (HUVEC); actives raise or lower the signal. In a few lines:
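VCAM-1 ELISA read 24 h after chemical dosing of HUVEC in the BioMAP 4H system, with gain or loss of signal fitted relative to DMSO. Parallel SRB staining (560 nm) checked overt cytotoxicity.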

Read-out in experiment [3]: Interferon-gamma inducible Protein 10 (IP10), CXCL10 (gene 3627)
The experiment in a line: BSK_BE3C_IP10: BioMAP Diversity Plus: BE3C Assay for Interferon-gamma inducible Protein 10 (IP10) Biomarker Activity (AID 2283034). The following applies: primary human bronchial epithelial cells; actives raise or lower the signal. In a few lines: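 IP-10 quantified by ELISA in human primary bronchial epithelial cell cultures at 24 hours post-dosing. Gain or loss of signal fitted relative to DMSO; parallel SRB staining assessed overt cytotoxicity.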

Read-out in experiment [4]: Monokine induced gamma interferon (MIG), CXCL9 (gene 4283)
The experiment in a line: BSK_BE3C_MIG: BioMAP Diversity Plus: BE3C Assay for Monokine induced gamma interferon (MIG) Biomarker Activity (AID 2283035). Particulars: primary human bronchial epithelial cells; actives raise or lower the signal. Summed up: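 Dose cells (human primary bronchial epithelial), incubate 24 h, quantify MIG by ELISA, then fit concentration–response in both directions relative to DMSO control.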

Read-out in experiment [5]: Transforming growth factor beta 1 (TGFb1), TGFB1 (gene 7040)
The experiment in a line: BSK_BE3C_TGFb1: BioMAP Diversity Plus: BE3C Assay for Transforming growth factor beta 1 (TGFb1) Biomarker Activity (AID 2283036;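 further: TGF-b1 protein level measured by ELISA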). The following applies: primary human bronchial epithelial cells; actives raise or lower the signal. In a few lines:
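ELISA readout of TGF-b1 from human lung bronchial epithelial primary cells, taken 24 h post-treatment. Gain or loss of signal fitted relative to DMSO baseline, with parallel SRB staining for overt cytotoxicity.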

Read-out in experiment [6]: urokinase plasminogen activator (uPA), PLAU (gene 5328)
The experiment is described as follows: BSK_BE3C_uPA: BioMAP Diversity Plus: BE3C Assay for urokinase plasminogen activator (uPA) Biomarker Activity (AID 2283038).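 Further: uPA protein level quantified by ELISA in cell cultures; uPA read one day after compound addition.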 Particulars: primary human bronchial epithelial cells; actives raise or lower the signal. In a few lines:
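ELISA read-out of uPA in human lung primary bronchial epithelial cultures, 24 h post-dosing. Gain or loss of signal fitted bidirectionally relative to DMSO baseline; cytotoxicity checked in parallel cultures via SRB total protein stain.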

Read-out in experiment [7]: Urokinase-type plasminogen activator receptor (uPAR), PLAUR (gene 5329)
The experiment is described as follows: BSK_BE3C_uPAR: BioMAP Diversity Plus: BE3C Assay for Urokinase-type plasminogen activator receptor (uPAR) Biomarker Activity (AID 2283039).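 Further: cells exposed to compound for one day before measurement.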 The following applies: primary human bronchial epithelial cells; actives raise or lower the signal. Summed up: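 uPAR levels were measured by ELISA after 24 h compound treatment of primary human bronchial epithelial cells, fitted in both directions relative to DMSO. Parallel SRB staining served as the cytotoxicity read-out.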

Read-out in experiment [8]: Interleukin-6 (IL6), IL6 (gene 3569)
The experiment in a line: BSK_CASM3C_IL6: BioMAP Diversity Plus: CASM3C Assay for Interleukin-6 (IL6) Biomarker Activity for (AID 2283040). The following applies: primary human coronary artery smooth muscle cells; actives raise or lower the signal.

Read-out in experiment [9]: Tissue plasminogen activator (tPA), PLAT (gene 5327)
The experiment is described as follows: BSK_BE3C_tPA: BioMAP Diversity Plus: BE3C Assay for Tissue plasminogen activator (tPA) Biomarker Activity (AID 2283041).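 Further: tPA level quantified by ELISA one day after compound addition.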 The following applies: primary human bronchial epithelial cells; actives raise or lower the signal. In a few lines:
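tPA measured by ELISA 24 h after dosing human primary bronchial epithelial cells (BE3C system). Changes in either direction were fitted against DMSO. Parallel cultures were stained with SRB to flag overt cytotoxicity.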

Read-out in experiment [10]: Interleukin-8 (IL8), CXCL8 (gene 3576)
The experiment in a line: BSK_CASM3C_IL8: BioMAP Diversity Plus: CASM3C Assay for Interleukin-8 (IL8) Biomarker Activity (AID 2283042).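 Further: IL-8 protein level quantified by ELISA.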 The following applies: primary human coronary artery smooth muscle cells; actives raise or lower the signal.

Read-out in experiment [11]: Human Leukocyte Antigen - DR isotype (HLADR), HLA-DRA (gene 3122)
The experiment is described as follows: BSK_CASM3C_HLADR: BioMAP Diversity Plus: CASM3C Assay for Human Leukocyte Antigen - DR isotype (HLADR) Biomarker Activity (AID 2283043).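 Further: cell-surface HLA-DR protein level quantified by ELISA.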 The following applies: primary human coronary artery smooth muscle cells; actives raise or lower the signal.

Read-out in experiment [12]: Macrophage colony-stimulating factor (MCSF), CSF1 (gene 1435)
The experiment in a line: BSK_CASM3C_MCSF: BioMAP Diversity Plus: CASM3C Assay for Macrophage colony-stimulating factor (MCSF) Biomarker Activity (AID 2283044).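 Further: M-CSF protein amount quantified by ELISA after 24 h exposure.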 Particulars: primary human coronary artery smooth muscle cells; actives raise or lower the signal.

Read-out in experiment [13]: Low-density lipoprotein receptor (LDLR), LDLR (gene 3949)
The experiment is described as follows: BSK_CASM3C_LDLR: BioMAP Diversity Plus: CASM3C Assay for Low-density lipoprotein receptor (LDLR) Biomarker Activity (AID 2283045).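 Further: LDLR protein level on the cell surface quantified by ELISA.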 The following applies: primary human coronary artery smooth muscle cells; actives raise or lower the signal.

Read-out in experiment [14]: Monocyte Chemoattractant Protein-1 (MCP1), CCL2 (gene 6347)
The experiment is described as follows: BSK_CASM3C_MCP1: BioMAP Diversity Plus: CASM3C Assay for Monocyte Chemoattractant Protein-1 (MCP1) Biomarker Activity (AID 2283046).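 Further: MCP-1 level quantified by ELISA 24 h after dosing.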 The following applies: primary human coronary artery smooth muscle cells; actives raise or lower the signal.

Experiment [15] can be described thus: BSK_CASM3C_Proliferation: Cell Proliferation Assessment in the BioMAP Diversity Plus: CASM3C Assay (AID 2283047).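 Further: sulforhodamine B total protein stain as relative cell number at 560 nm; sub-confluent cells exposed 48 h before staining; fitted both ways against DMSO so gain or loss of cell number.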 The following applies: primary human coronary artery smooth muscle cells.
Read-out in experiment [16]: Monokine induced gamma interferon (MIG), CXCL9 (gene 4283)
The experiment is described as follows: BSK_CASM3C_MIG: BioMAP Diversity Plus: CASM3C Assay for Monokine induced gamma interferon (MIG) Biomarker Activity (AID 2283048).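 Further: MIG protein level measured by ELISA.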 The following applies: primary human coronary artery smooth muscle cells; actives raise or lower the signal.

Read-out in experiment [17]: serum amyloid A (SAA), SAA1 (gene 6288)
The experiment is described as follows: BSK_CASM3C_SAA: BioMAP Diversity Plus: CASM3C Assay for serum amyloid A (SAA) Biomarker Activity (AID 2283049).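 Further: SAA protein level quantified by ELISA.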 Particulars: primary human coronary artery smooth muscle cells; actives raise or lower the signal.

The nature of experiment [18]: BSK_CASM3C_SRB: Viability Assessment in the BioMAP Diversity Plus: CASM3C Assay (AID 2283050). Particulars: primary human coronary artery smooth muscle cells.
Read-out in experiment [19]: Thrombomodulin, THBD (gene 7056)
The experiment in a line: BSK_CASM3C_Thrombomodulin: BioMAP Diversity Plus: CASM3C Assay for Thrombomodulin Biomarker Activity (AID 2283051).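 Further: thrombomodulin protein level measured by ELISA 24 h after dosing.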 The following applies: primary human coronary artery smooth muscle cells; actives raise or lower the signal.

Read-out in experiment [20]: Plasminogen activator inhibitor-1 (PAI1), SERPINE1 (gene 5054)
The experiment is described as follows: BSK_BE3C_PAI1: BioMAP Diversity Plus: BE3C Assay for Plasminogen activator inhibitor-1 (PAI1) Biomarker Activity (AID 2283037). Particulars: primary human bronchial epithelial cells; actives raise or lower the signal. Summed up: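 PAI-1 was measured by ELISA in human primary bronchial epithelial cultures 24 h after chemical dosing, with cytotoxicity checked by SRB total-protein staining in parallel cultures. Activity was fitted in both directions relative to DMSO.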

The source made the active and inactive calls. How the source made its calls: active means hit-call score of the fitted dose curve at least 0.9, where 1 is the maximum; inactive means score below 0.9.

Take `Nc1nc2ncc(CNc3ccc(C(=O)N[C@@H](CCC(=O)O)C(=O)O)cc3)nc2c(=O)[nH]1`: the result in experiment [1], in experiment [2], in experiment [3], in [4], in experiment [5] and in experiment [6] was inactive. In addition, the result in [7], in [8], in [9], in experiment [10], in experiment [11] and in [12] was inactive. Moreover, the result in experiment [13], in [14], in experiment [15], in [16], in experiment [17] and in experiment [18] was inactive. For the same compound, in [19], the outcome was inactive.

Turning to `Cc1ccc(O)cc1`, the result in [1], in experiment [2], in experiment [3], in [4], in [5] and in experiment [20] was inactive. Moreover, the result in [6], in experiment [8], in [9], in experiment [10], in [11] and in experiment [12] was inactive. Further, the outcome in [13], in experiment [14], in [15], in experiment [16], in experiment [17] and in experiment [18] was inactive. Also, the outcome in [19] was inactive.

Consider `CNS(=O)(=O)c1cc(C(=O)N2CCC(CCN3C4CCC3CC(n3c(C)nc5ccccc53)C4)(c3cccc(F)c3)CC2)c(Cl)cc1F` (centres undefined), for which the outcome in experiment [1], in experiment [2], in experiment [3], in experiment [4], in [5] and in experiment [6] was inactive. Further, the result in experiment [7], in [9], in experiment [10], in experiment [12], in experiment [14] and in experiment [16] was inactive. For the same compound, the result in experiment [17], in [18] and in experiment [19] was inactive. Moreover, the AC50 – broadly, the midpoint of the concentration-response curve, whichever way the signal moves – in experiment [8] is 5.62 µM (active); in experiment [11] it was 28.5 µM (active); in experiment [13], 5.4 µM (active); in experiment [15], 13.5 µM (active).

With `CC(=O)c1ccc2c(c1)[C@H](NC(=O)c1ccc(F)cc1)[C@@H](O)C(C)(C)O2`, the outcome in experiment [1], in experiment [2], in experiment [3], in experiment [4], in experiment [5] and in experiment [20] was inactive. Moreover, the outcome in experiment [6], in experiment [8], in experiment [9], in experiment [10], in experiment [11] and in [12] was inactive. The result in experiment [13], in experiment [14], in experiment [15], in experiment [16], in experiment [17] and in [18] was inactive. Further, in [19], the outcome was inactive.

Regarding `CC1=CC(=O)CC(C)(C)C1`, the result in experiment [1], in [2], in experiment [3], in experiment [4], in [5] and in experiment [20] was inactive. Further, the result in experiment [6], in [8], in [9], in [10], in experiment [11] and in experiment [12] was inactive. The outcome in experiment [13], in experiment [14], in [15], in experiment [16], in experiment [17] and in [18] was inactive. Moreover, the outcome in experiment [19] was inactive.

As for `O=C1OC(=O)C2C3C=CC(C3)C12` (centres undefined), the outcome in [1], in experiment [2], in experiment [3], in experiment [4], in [5] and in experiment [20] was inactive. Also, the result in experiment [6], in experiment [8], in [9], in [10], in experiment [11] and in experiment [12] was inactive. The outcome in [13], in experiment [14], in [15], in experiment [16], in [17] and in [18] was inactive. In experiment [19], the result was inactive.

Source of the values: PubChem BioAssay (EPA / NIEHS).
